Measured values taken from PubChem BioAssay (Tox21).
Where “and” joins values, the source holds several entries; their conditions need not be identical. Equal values may be shown once. Records with an inconclusive call do not appear. Where a call stands in place of a potency, no number is given. Calls of active or inactive are those of the source. Unless noted, calls come from the whole dose curve; as a rule, active = well fitted curve in the direction sought with a large enough effect in the repeat runs; inconclusive = weak or mixed curves; inactive = no such curve, though single readings can be large; an effect the other way counts as inactive or inconclusive.

Assays:
[1] = qHTS assay to identify small molecule agonists of the hypoxia (HIF-1) signaling pathway - cell viability counter screen (AID 1224844; calls by dose curve; note: nearly all actives have a fitted effect of over 50% in size; note: potency is the fitted concentration of half-maximal effect)
Outline: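 In this counter screen, HRE-bla ME-180 cell viability after 17 hrs of compound exposure at 37C was read by CellTiter-Glo luminescence, multiplexed with the beta-lactamase reporter measurement.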

[2] = qHTS assay to identify small molecule agonists of H2AX (AID 1224845; active = well fitted activation curve with a large enough effect in the signal ratio in the repeat runs, not every such curve was filed as active; the % refers to the signal ratio; note: potency is the fitted concentration of half-maximal effect)
Outline: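 Wild-type CHO-K1 cells, plated overnight, exposed 3hr at 37C to 15 concentrations (0.76% DMSO final). Lysed, then HTRF anti-pH2AX (S139) cryptate and anti-H2AX-d2 antibodies, 24 hr room temperature; 665/620 nm emission read.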

[3] = qHTS assay to identify small molecule agonists of the hypoxia (HIF-1) signaling pathway (AID 1224846; active = well fitted activation curve with a large enough effect in the signal ratio in the repeat runs, not every such curve was filed as active; the % refers to the signal ratio)
Outline: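 ME-180 HRE-bla reporter cells; compounds in DMSO, 17 h at 37C; read-out beta-lactamase via CCF4-AM FRET.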

[4] = qHTS RealTime-Glo MT Cell Viability Assay in HepG2 cells - 24 hour (AID 1224867); note: nearly all actives have a fitted effect of over 50% in size; note: potency is the fitted concentration of half-maximal effect
Outline: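 Cells + NanoLuc/prosubstrate dispensed (600 cells/well) → 5 h at 37 C/5% CO2 → compounds in DMSO transferred → 40 h incubation at 37 C, luminescence read at 0, 8, 16, 24, 32, 40 h.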

[5] = qHTS RealTime-Glo MT Cell Viability Assay in HEK293 cells - 32 hour (AID 1224868); note: nearly all actives have a fitted effect of over 50% in size; note: potency is the fitted concentration of half-maximal effect
Outline: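 Tox21 10K qHTS, HEK293, 600 cells/well, RealTime-Glo reagent co-dispensed with cells; 5 h preincubation, compound by pintool, 37 C, luminescence at 0–40 h.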

[6] = qHTS RealTime-Glo MT Cell Viability Assay in HepG2 cells - 40 hour (AID 1224870); note: nearly all actives have a fitted effect of over 50% in size; note: potency is the fitted concentration of half-maximal effect
Outline: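 HepG2 cells (600/well) mixed with RealTime-Glo MT reagent, settled 5 h at 37 C/5% CO2 before compound addition. Nonlytic NanoLuc luminescence from viable-cell prosubstrate reduction read repeatedly during 40 h treatment at 37 C.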

[7] = qHTS assay to identify small molecule agonists of H2AX - cell viability counter screen (AID 1224847; calls by dose curve; note: nearly all actives have a fitted effect of over 30% in size; note: potency is the fitted concentration of half-maximal effect)
Outline: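 CHO-K1 cells plated overnight at 37C, then exposed 3 h at 37C to compounds at 15 concentrations (0.76% DMSO final). Viability by CellTiter-Glo luminescence after 30 min at room temperature.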

[8] = qHTS assay to identify small molecule antagonists of the estrogen related receptor (ERR) signaling pathway from Tox21 library (AID 1224848); note: nearly all actives have a fitted effect of over 50% in size; note: potency is the fitted concentration of half-maximal effect
Outline: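 Compounds dissolved in DMSO are pin-transferred onto ERR reporter cells (2,000 per well) that have settled for 6 h at 37 C. Plates then incubate 18 h at 37 C before ONE-Glo luciferase reagent and a luminescence read 30 min later.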

[9] = qHTS assay to identify small molecule agonists of the estrogen related receptor (ERR) signaling pathway from Tox21 library (AID 1224849; calls by dose curve; note: nearly all actives have a fitted effect of over 15% in size); settings: ERR reporter cell line, ONE-Glo luciferase, 18 h
Outline: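 Luciferase activity in ERR pathway reporter cells served as the agonist readout; exposure lasted 18 h at 37 C, with ONE-Glo detection after 30 min at room temperature.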

[10] = A CellTox Green Cytotoxicity Assay to monitor cytotoxicity in HEK293 cells - 0 hour (AID 1224869); note: nearly all actives have a fitted effect of over 50% in size
Outline: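 Real-time, in one plate: 600 HEK293 cells/well with dead-cell DNA dye, pinned compound after 5 h, 37 C incubation over 40 h; viable cells give no appreciable fluorescence.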

[11] = at 92.4 µM (top of the series) unless noted

Structure (SMILES) | Potency [1] | Potency [2] | Potency [3] | Potency [4] | Potency [5] | Potency [6] | Potency [7] | Potency [8] | activity change, positive = activation [9, 11] | Potency [10] | cytotoxicity [10] | activity change, positive = activation ([9]; at 42.5 µM (top of the series)) | activity change, positive = activation ([9]; at 92.4 µM (top of the series))
COP(=S)(NC(C)C)Oc1ccc(C)cc1[N+](=O)[O-] (centres undefined) | inactive | inactive | inactive | inactive | inactive | inactive |  |  |  |  |  |  | 
COP(=O)(OC)Oc1ccc([N+](=O)[O-])cc1 | inactive | inactive |  | inactive | inactive |  | inactive | 30.6 µM (active) | -54.1% (inactive) | inactive |  |  | 
C[C@]12Cc3cn[nH]c3C[C@@H]1CC[C@@H]1[C@@H]2CC[C@@]2(C)[C@H]1CC[C@]2(C)O | 8.49 µM (active) | inactive |  | inactive |  | inactive | inactive | 26.6 µM (active) | -42.2% [at 42.5 µM] (inactive) | inactive |  |  | 
C#CCC1=C(C)C(OC(=O)C2C(C=C(C)C)C2(C)C)CC1=O (centres undefined) | inactive | inactive | inactive | inactive |  | inactive |  | 48.2 µM (active) | -46% (inactive) | inactive |  |  | 
CCC[CH2][Sn]([CH2]CCC)([CH2]CCC)[O][Sn]([CH2]CCC)([CH2]CCC)[CH2]CCC | 0.479 µM (active) | 0.278 µM (active) |  | 0.603 µM (active) | 0.17 µM (active) |  | 0.278 µM (active) | 0.377 µM (active) | -60.2% [at 8.39 µM] (inactive) |  | 2.58% [at 6.97 µM] (inactive) |  | 
C[C@@H]1CC2=CC(=O)CC[C@@H]2[C@H]2CC[C@@]3(C)[C@@H](CC[C@]3(C)O)[C@@H]21 | inactive | inactive |  | inactive |  | inactive | inactive | 23.7 µM (active) | -28.8% [at 42.5 µM] (inactive) |  |  |  | 
CN1CCc2cc3c(cc2C1O)OCO3 (centres undefined) | inactive | inactive |  | inactive | inactive | inactive | inactive | inactive | 0.659% (inactive) | inactive |  |  | 
C[C@]12C/C(=C/O)C(=O)C[C@@H]1CC[C@@H]1[C@@H]2CC[C@@]2(C)[C@H]1CC[C@]2(C)O | 24.8 µM (active) and 19 µM (active) | 90.6 µM (active) |  | inactive | inactive |  | inactive | 34.7 µM (active) and 33.5 µM (active) |  | inactive |  | -37.2% (inactive) | -61.4% (inactive)
[F][Sn]([c]1ccccc1)([c]1ccccc1)[c]1ccccc1 | 0.549 µM (active) | 1.42 µM (active) |  | 0.436 µM (active) | 0.436 µM (active) | 0.219 µM (active) | 22.5 µM (active) | 0.545 µM (active) | -81.3% (inactive) | inactive |  |  | 
O=[N+]([O-])C(Br)Br | 43.7 µM (active) | inactive |  | inactive | 55 µM (active) |  | inactive | inactive | 5.44% (inactive) | inactive |  |  | 
COC(=O)c1cc(Oc2ccc(Cl)cc2Cl)ccc1[N+](=O)[O-] | inactive | inactive | inactive | inactive |  | inactive |  |  |  | inactive |  |  | 
Clc1ccc(C(c2ccc(Cl)cc2)C(Cl)Cl)cc1 | 49 µM (active) | 89.8 µM (active) |  | inactive | 49.8 µM (active) and 43.6 µM (active) | inactive | 80 µM (active) |  | -36.3% (inactive) and -43.8% (inactive) | inactive |  |  | 
CCCCc1ccccc1 | inactive | inactive |  | inactive | inactive |  | inactive |  |  | inactive |  |  | 
CC(C)N(C(=O)SC/C(Cl)=C/Cl)C(C)C | inactive | inactive | inactive | inactive | inactive | inactive |  |  |  | inactive |  |  | 
Cc1ccc2cc3c(ccc4ccccc43)c3c2c1CC3 | inactive | inactive |  | inactive | inactive | inactive | inactive |  |  | inactive |  |  | 
CCCCN(CCCC)C(=S)[S-].CCCCN(CCCC)C(=S)[S-].[Ni+2] | inactive | inactive |  | inactive | inactive |  | inactive | inactive | -0.422% [at 42.5 µM] (inactive) | inactive |  |  | 
CC1(C)C(C=C(Cl)Cl)C1C(=O)OC(C#N)c1ccc(F)c(Oc2ccccc2)c1 (centres undefined) | inactive | inactive |  | inactive | inactive | inactive | inactive |  | -26.4% (inactive) | inactive |  |  | 
O.O.O.O.O.O.O.O=S(=O)([O-])[O-].[Co+2] | inactive | inactive |  | inactive | inactive |  | inactive |  |  | inactive |  |  | 
Brc1ccc(Oc2ccc(Br)cc2Br)c(Br)c1 | inactive | inactive |  | inactive | 49 µM (active) | inactive | 113 µM (active) | inactive | 13% (inactive) | inactive |  |  | 
COP(=O)(OC)O/C(=C\Cl)c1cc(Cl)c(Cl)cc1Cl | inactive | inactive |  |  | inactive |  | inactive | 21.7 µM (active) | -68.1% (inactive) | inactive |  |  | 
CC1=C2C[C@H]3[C@@H](CC=C4C[C@@H](O)CC[C@@]43C)[C@@H]2CC[C@]12O[C@@H]1C[C@H](C)CN[C@H]1[C@H]2C | inactive | inactive | inactive | inactive | 16.9 µM (active) | inactive |  |  |  | inactive |  |  | 
